Results as given in ChEMBL document CHEMBL3988442, “University of Dundee, Small-Polar-MMV Screening Library” (2021).
For some assays here: Entries with a potency or affinity are not part of this list.

What was measured:
Parameters in all cases: scale not given: direction of the effect not stated beside the values
[1] = target: Protein translocase subunit SecA (Escherichia coli (strain K12)) (UniProt P10408); experiment: Assay to Identify E. coli SecA ATPase Inhibitors; assay type: functional; conditions: 30 µM
Chain of Protein translocase subunit SecA (Escherichia coli (strain K12)) (P10408 whole entry): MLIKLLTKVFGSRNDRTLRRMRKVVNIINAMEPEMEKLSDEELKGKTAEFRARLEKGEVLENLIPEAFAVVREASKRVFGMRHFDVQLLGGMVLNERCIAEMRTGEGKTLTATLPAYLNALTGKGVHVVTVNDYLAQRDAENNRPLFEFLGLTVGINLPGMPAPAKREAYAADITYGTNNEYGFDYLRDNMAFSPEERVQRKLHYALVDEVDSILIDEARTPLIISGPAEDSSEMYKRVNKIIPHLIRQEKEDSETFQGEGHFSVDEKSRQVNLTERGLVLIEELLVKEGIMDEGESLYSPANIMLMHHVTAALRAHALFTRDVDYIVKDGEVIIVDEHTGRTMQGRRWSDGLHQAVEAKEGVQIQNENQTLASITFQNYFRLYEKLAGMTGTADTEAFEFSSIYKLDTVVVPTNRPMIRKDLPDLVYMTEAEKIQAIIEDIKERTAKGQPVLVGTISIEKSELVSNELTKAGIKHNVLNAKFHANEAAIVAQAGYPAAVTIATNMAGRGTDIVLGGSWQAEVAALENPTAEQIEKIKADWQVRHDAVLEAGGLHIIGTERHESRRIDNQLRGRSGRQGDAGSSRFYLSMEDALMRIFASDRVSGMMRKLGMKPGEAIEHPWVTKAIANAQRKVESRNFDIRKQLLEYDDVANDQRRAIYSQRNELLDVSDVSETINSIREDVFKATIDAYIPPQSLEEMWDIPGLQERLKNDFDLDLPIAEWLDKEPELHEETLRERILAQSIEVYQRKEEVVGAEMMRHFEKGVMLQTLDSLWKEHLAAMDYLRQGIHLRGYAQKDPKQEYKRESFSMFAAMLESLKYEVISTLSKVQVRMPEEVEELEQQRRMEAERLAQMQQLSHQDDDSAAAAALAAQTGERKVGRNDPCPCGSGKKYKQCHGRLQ

[2] = target: T1, Ubiquitin-activating enzyme e1, putative (Leishmania donovani (strain BPK282A1)) (UniProt E9BSI1); experiment: Leishmania donovani Ubiquitin Activating Enzyme (LdE1); assay type: functional; conditions: 30 µM
T1 sequence (whole entry): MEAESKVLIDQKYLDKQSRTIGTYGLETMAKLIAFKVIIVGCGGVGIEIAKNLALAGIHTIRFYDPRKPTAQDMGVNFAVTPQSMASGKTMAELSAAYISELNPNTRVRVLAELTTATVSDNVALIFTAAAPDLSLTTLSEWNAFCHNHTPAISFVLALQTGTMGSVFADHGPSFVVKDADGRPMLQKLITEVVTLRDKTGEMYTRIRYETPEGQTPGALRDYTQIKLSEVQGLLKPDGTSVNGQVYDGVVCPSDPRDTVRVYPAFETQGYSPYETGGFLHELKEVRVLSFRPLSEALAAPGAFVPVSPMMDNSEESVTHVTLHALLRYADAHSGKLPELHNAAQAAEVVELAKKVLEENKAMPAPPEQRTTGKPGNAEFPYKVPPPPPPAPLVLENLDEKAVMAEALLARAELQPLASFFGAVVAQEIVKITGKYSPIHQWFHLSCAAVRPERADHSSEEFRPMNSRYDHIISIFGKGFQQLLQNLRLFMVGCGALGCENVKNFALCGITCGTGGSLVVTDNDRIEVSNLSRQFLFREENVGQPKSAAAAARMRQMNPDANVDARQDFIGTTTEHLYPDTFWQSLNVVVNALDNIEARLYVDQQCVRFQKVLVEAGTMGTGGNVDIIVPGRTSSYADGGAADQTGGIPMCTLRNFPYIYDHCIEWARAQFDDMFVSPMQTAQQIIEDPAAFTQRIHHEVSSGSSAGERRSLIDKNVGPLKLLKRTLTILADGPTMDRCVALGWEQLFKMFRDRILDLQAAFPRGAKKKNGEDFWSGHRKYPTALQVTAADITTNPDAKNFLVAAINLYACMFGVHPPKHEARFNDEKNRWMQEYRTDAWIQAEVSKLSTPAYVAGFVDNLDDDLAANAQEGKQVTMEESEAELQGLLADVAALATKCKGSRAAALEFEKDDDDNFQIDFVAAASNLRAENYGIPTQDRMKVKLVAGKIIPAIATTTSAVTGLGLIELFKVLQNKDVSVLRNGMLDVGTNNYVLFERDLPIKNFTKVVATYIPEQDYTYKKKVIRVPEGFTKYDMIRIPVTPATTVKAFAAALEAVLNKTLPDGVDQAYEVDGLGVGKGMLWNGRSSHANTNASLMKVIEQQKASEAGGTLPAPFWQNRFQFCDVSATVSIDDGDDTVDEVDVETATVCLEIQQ

[3] = target: T2, Aspartate--tRNA(Asp/Asn) ligase (Mycobacterium tuberculosis (strain ATCC 25618 / H37Rv)) (UniProt P9WFW3); experiment: Assay for Asp RNA synthetase-1 from Mycobacterium tuberculosis; assay type: functional; conditions: 30 µM; further: in the data most compounds retested in dose-response had high values
T2 sequence (whole entry): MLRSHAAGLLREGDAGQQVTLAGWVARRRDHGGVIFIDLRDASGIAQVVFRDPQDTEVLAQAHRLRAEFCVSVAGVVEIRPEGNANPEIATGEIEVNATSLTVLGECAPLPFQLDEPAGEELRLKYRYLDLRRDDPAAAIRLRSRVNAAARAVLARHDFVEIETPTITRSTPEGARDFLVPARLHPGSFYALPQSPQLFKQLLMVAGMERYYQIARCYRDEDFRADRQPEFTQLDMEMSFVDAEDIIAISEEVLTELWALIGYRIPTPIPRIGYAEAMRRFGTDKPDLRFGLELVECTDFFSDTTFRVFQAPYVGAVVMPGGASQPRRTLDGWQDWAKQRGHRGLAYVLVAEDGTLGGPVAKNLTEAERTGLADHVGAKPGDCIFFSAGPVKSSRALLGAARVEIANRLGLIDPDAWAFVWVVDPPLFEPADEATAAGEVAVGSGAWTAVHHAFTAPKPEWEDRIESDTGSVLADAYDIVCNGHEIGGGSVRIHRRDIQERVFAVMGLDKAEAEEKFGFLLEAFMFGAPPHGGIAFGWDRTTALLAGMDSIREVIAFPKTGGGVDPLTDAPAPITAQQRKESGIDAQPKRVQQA

[4] = target: AMP-activated protein kinase, AMPK (Homo sapiens) (UniProt P54646+O43741+P54619+Q9UGJ0+Q9Y478+Q13131+Q9UGI9); experiment: AMP-dependent Kinase enzyme assay. An in vitro enzyme assay that detects ADP turnover that is directly proportional to AMPK activity. This uses naive AMPK that is activated during the assay with MK-8722; assay type: functional; conditions: 30 µM
[5] = target: Sialic acid-binding Ig-like lectin 9 (Homo sapiens) (UniProt Q9Y336); experiment: Hs-Siglec9 ALPHAscreen SOP 20170721; conditions: 10 µM
Chain of Sialic acid-binding Ig-like lectin 9 (Homo sapiens) (Q9Y336 whole entry): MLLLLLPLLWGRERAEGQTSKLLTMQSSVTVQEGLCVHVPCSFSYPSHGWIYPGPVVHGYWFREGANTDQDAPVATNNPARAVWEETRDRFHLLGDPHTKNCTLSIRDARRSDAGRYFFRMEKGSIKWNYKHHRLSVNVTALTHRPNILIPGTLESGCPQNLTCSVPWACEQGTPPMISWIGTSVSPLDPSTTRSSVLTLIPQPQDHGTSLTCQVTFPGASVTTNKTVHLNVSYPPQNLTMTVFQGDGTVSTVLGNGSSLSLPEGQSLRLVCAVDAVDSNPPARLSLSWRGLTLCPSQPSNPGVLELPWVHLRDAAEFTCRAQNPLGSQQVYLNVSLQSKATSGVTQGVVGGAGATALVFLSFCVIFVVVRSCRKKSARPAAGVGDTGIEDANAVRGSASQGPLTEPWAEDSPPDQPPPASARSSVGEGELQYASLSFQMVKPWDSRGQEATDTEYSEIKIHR

Trypanosoma cruzi = experiment: Trypanosoma cruzi phosphomannomutase and mannose-1-phosphate guanylyltransferase assay; assay type: functional; conditions: 10 µM
[6] = target: T3, Arginase-2, mitochondrial (Homo sapiens) (UniProt P78540); experiment: in vitro enzyme assay to detect the production of urea directly proportional to the activity of Arginase II; assay type: functional; conditions: 33.3 µM; further: in the data most compounds retested in dose-response had high values
T3 sequence (whole entry): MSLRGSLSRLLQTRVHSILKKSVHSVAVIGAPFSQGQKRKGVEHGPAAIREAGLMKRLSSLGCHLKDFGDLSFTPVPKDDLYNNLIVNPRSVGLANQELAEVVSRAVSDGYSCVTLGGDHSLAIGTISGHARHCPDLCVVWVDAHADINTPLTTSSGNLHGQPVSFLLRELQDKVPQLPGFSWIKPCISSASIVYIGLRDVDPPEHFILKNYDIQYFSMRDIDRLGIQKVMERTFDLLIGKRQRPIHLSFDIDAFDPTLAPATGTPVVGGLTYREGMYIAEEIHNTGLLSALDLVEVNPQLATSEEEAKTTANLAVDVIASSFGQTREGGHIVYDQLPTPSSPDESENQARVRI

[7] = target: T4, Proteasome subunit beta (Trypanosoma cruzi) (UniProt O96673); experiment: Trypanosoma cruzi proteasome chymotrypsin-like activity (TcProtChymo) assay.; further: in the data most compounds retested in dose-response had high values; assay type: functional; conditions: 9.37 µM
T4 sequence (whole entry): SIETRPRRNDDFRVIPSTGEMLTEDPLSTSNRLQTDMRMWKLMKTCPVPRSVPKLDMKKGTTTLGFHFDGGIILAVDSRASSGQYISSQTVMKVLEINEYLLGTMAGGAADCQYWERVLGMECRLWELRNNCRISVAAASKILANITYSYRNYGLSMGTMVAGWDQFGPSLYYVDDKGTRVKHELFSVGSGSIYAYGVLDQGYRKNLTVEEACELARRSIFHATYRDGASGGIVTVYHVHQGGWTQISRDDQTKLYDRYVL

Homo sapiens = species: Homo sapiens; experiment: To identify inhibition of the IFN signalling (Jak-Stat) pathway via expression of an eGFP reporter gene under the control of an IFN-stimulated response element (ISRE) containing MxA promoter.; assay type: functional; conditions: 30 µM
[8] = target: Shiga toxin 2 (Escherichia coli O157:H7) (UniProt P09385+P09386); experiment: E. coli 0.157:H7 Shiga Toxin SOP - stx2 screening assay; assay type: functional; conditions: 30 µM
[9] = target: T5, Tyrosyl-tRNA synthetase, putative (Trypanosoma cruzi (strain CL Brener)) (UniProt Q4DSP6); experiment: Trypanosoma cruzi tyrosyl tRNA synthetase (TcYRS) _High Tyrosine SOP; assay type: functional; conditions: 30 µM; further: in the data most compounds retested in dose-response had high values
T5 sequence (whole entry): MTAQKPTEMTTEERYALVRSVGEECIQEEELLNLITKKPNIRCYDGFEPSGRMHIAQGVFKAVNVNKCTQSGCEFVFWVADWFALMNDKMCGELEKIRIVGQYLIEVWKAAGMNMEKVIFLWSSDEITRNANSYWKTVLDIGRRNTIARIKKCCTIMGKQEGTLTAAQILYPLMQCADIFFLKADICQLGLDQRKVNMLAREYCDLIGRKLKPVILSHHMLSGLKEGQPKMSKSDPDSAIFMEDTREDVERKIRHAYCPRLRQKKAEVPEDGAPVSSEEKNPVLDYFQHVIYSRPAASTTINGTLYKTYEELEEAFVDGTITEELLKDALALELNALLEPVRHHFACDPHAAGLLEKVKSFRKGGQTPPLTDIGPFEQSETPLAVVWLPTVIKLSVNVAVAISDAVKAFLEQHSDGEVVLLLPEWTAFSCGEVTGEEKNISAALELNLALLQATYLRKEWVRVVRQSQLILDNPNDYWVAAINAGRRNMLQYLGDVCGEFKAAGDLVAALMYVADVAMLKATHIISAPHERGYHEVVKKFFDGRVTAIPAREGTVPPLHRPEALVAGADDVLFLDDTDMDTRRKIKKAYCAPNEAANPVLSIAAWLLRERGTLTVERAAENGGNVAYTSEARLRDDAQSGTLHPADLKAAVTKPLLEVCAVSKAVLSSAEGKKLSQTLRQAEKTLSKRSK

[10] = target: T5, Tyrosyl-tRNA synthetase, putative (Trypanosoma cruzi (strain CL Brener)); experiment: Trypanosoma cruzi tyrosyl tRNA synthetase (TcYRS) SOP; assay type: functional; conditions: 30 µM
[11] = target: Chromo domain-containing protein 1 (Saccharomyces cerevisiae (strain ATCC 204508 / S288c) (Baker's yeast)) (UniProt P32657); experiment: ScCHD-1 Enzyme Inhibition Assay; assay type: functional; conditions: 30 µM; further: in the data most compounds retested in dose-response had high values
Chain of Chromo domain-containing protein 1 (Saccharomyces cerevisiae (strain ATCC 204508 / S288c) (Baker's yeast)) (P32657 whole entry, the tested form may be a part): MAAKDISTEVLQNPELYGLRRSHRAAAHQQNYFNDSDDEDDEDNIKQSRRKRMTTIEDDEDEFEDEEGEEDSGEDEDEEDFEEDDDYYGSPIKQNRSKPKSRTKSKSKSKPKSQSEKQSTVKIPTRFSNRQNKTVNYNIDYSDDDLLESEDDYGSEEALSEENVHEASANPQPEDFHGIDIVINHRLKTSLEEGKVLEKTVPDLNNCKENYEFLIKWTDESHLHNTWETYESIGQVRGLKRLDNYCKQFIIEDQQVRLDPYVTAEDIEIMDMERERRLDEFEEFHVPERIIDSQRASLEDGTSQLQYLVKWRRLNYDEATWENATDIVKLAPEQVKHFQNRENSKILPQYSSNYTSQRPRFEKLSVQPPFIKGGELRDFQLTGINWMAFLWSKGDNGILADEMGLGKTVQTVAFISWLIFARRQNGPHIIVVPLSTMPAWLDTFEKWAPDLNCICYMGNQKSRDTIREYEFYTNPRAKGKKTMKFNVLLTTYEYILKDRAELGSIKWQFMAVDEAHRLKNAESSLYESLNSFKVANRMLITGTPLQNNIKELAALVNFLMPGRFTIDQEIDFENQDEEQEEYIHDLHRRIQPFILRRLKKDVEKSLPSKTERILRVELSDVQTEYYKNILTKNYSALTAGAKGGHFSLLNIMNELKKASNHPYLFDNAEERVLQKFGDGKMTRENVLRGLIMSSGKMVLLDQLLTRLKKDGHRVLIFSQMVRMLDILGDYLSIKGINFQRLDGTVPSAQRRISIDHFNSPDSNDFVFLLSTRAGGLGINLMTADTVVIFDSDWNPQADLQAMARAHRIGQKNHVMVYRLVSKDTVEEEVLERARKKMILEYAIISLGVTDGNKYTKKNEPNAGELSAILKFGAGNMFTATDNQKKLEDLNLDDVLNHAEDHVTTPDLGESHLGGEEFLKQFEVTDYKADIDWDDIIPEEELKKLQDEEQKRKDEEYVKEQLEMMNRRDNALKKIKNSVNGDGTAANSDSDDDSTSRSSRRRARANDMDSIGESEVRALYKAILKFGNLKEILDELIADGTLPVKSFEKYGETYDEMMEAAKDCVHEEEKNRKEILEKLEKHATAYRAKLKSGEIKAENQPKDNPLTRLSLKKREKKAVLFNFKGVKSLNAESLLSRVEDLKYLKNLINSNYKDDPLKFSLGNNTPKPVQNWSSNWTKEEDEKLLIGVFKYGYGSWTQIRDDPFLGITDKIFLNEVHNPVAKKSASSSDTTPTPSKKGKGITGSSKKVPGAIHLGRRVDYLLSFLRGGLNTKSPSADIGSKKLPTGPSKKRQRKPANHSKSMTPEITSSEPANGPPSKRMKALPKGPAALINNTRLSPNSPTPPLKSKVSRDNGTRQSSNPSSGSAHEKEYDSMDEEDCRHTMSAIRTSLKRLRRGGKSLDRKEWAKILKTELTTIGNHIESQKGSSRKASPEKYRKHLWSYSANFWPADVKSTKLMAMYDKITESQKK

| SMILES | Percent Effect [1] | Percent Effect [2] | Percent Effect [3] | Percent Effect [4] | Percent Effect [5] | Percent Effect (Trypanosoma cruzi) | Percent Effect [6] | Percent Effect [7] | Percent Effect (Homo sapiens) | Percent Effect [8] | Percent Effect [9] | Percent Effect [10] | Percent Effect [11] |
| --- | --- | --- | --- | --- | --- | --- | --- | --- | --- | --- | --- | --- | --- |
| c1cc(CN2C[C@@H]3COC[C@]3(COCC3CC3)C2)ccn1 | 1.31% | 14.7% | -0.406% | -2.54% | -3.01% | -4.13% | -1.58% | 7.58% | -2.49% | -47.3% | 2.12% | 7.69% | -2.5% |
| O=C(Cc1ccc(F)cc1)N1CCN(CC(O)C2CC2)CC1 (stereo not given) | -9.94% | 5.48% | 0.575% | 0.569% | -4.1% | -5.09% | -3.64% | 6.74% | 10.6% | 7.07% | 3.23% | 10% | -5.88% |
| COc1cc(CNCC(O)c2ccc(C)cc2)cc2c1OCCO2 (stereo not given) | -5.58% | 24.3% | -2.36% | 11% | 14.6% | 2.32% | -3.88% | 16.3% | 8.18% | -34.2% | 6.93% | 18.3% | -6.66% |
| CC(C)CN1C[C@H]2C[C@H](C(=O)Nc3cccnc3)[C@@H](C1)O2 | -0.904% | 0% | -0.0153% | 7.32% | -2.44% | -7.33% | 2.87% | 15.9% | -8.69% | -15.6% | 1.08% | 15.4% | 2.38% |
| CCN1CCC(c2cncc(N(C)C)n2)CC1 | -1.04% | 13.3% | -2.49% | 1.31% | -3.05% | -2.76% | -3.96% | 13.5% | 6.71% | -7.25% | 3.19% | 11.5% | -4.48% |
